Experimental findings from PubChem BioAssay are described below.

Test [1] in a line: binders of probe aFSTL3 on microarray, primary screen, stem cell growth factor project, biochemical, small-molecule microarray, fluorescence 635/667 (AID 1064).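 Note: measures binding of the biotinylated anti-FSTL3 antibody to printed compounds.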 Conditions: higher = more signal.
Test [2] in a line: binders from COS7 lysate, DM2A8 probe, primary screen, torsin A project, cell lysate, small-molecule microarray, fluorescence 635/667 (AID 1065). Conditions: higher = more signal, COS7 lysate expressing mutant human TOR1A.
Test [3] in a line: binders of probe aFGF2 on microarray, primary screen, stem cell growth factor project, biochemical, small-molecule microarray, fluorescence 635/667 (AID 1067).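 Note: measures binding of biotinylated aFGF2 protein to printed compounds on slides; z-score merges feature fluorescence and signal-to-noise across triplicate slides.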 As to conditions: higher = more signal.
Test [4] in a line: binders of probe aFGF10 on microarray, primary screen, stem cell growth factor project, biochemical, small-molecule microarray, fluorescence 635/667 (AID 1071).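 Note: score merges 667 nm spot intensity and signal to noise from triplicate slides.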 Conditions: higher = more signal.
Test [5] addresses Neurogenic locus notch homolog protein 2 (Homo sapiens) (UniProt Q04721). Description: Notch2 binders on small-molecule microarrays, primary screen, biochemical, small-molecule microarray, 635 nm fluorescence, stem cell growth factors (AID 1073). As to conditions: Notch2 binding, higher = more signal.
Test [6] concerns the target Pro-neuregulin-1, membrane-bound isoform (Homo sapiens) (UniProt Q02297). Description: NRG1 binders on small-molecule microarrays, primary screen, psychiatric disease protein project, biochemical, small-molecule microarray, fluorescence 635/667 (AID 1075).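 Note: score combines 667 nm spot fluorescence with signal to noise.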 As to conditions: NRG1 binding, 635 nm fluorescence, higher = more signal.
The test system of test [7] is Neuregulin-1 EGF-like domain. As to the kind of experiment: binders of neuregulin-1 EGF-like domain, primary screen, biochemical, small-molecule microarray, 635 nm fluorescence (AID 1081).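 Note: binding of the protein to compounds printed on small-molecule microarray slides.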 As to conditions: small-molecule microarray binding, higher = more signal.
A short description of test [8]: FRG1 promoter luciferase signal modulators, primary screen, FRG1 inhibition for FSHD, cell-based, C2C12 myotubes, firefly/Renilla luciferase, luminescence (AID 1084). Conditions: higher = more signal, called active from +8 up or from −8 down.
The nature of test [9]: binders of probe aFST on microarray, primary screen, stem cell growth factor project, biochemical, small-molecule microarray, fluorescence 635/667 (AID 1086).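 Note: score merges 667 nm fluorescence with signal-to-noise of each printed compound spot.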 As to conditions: higher = more signal.
A short description of test [10]: binders of probe aHhip on microarray, primary screen, stem cell growth factor project, biochemical, small-molecule microarray, fluorescence 635/667 (AID 1087).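 Note: score merges spot fluorescence at 667nm with spot signal to noise ratio.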 As to conditions: higher = more signal.
Test [11] deals with PRMT1 (protein arginine N-methyltransferase 1). As to the kind of experiment: PRMT1 binders on small-molecule microarrays, primary screen, biochemical, small-molecule microarray, 635 nm fluorescence (AID 1088).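 Note: binding of Prmt1 protein to compounds spotted on small-molecule microarray slides.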 Conditions: small-molecule microarray binding, higher = more signal.
Test [12] can be described thus: yeast growth modulation, basal conditions, primary screen, YJM789 clinical isolate, OD600, 24 h (AID 1089).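 Note: growth of clinical yeast isolate S. cerevisiae YJM 789 seeded 1000 cells per well; test concentration not given here.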 Conditions: S. cerevisiae YJM789 growth, higher = more signal, called active from +8 up or from −8 down.
A short description of test [13]: fission yeast growth modulation, primary screen, strain 972, OD600, 24 h, no modulator (AID 1090).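 Note: basal condition with compound alone and no growth modifier present; test concentration not given here.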 Conditions: S. pombe 972 growth, higher = more signal, called active from +8 up or from −8 down.
Test [14] in a line: S. cerevisiae growth modulation with rapamycin, primary screen, strain BY4716, OD600, 96 h (AID 1091). Note: test concentration not given here. As to conditions: higher = more signal, called active from +8 up or from −8 down.
Test [15] has as its target Torsin-1A-interacting protein 2 (Homo sapiens) (UniProt Q8NFQ8). Description: LULL1 binders on small-molecule microarray, primary screen, cell lysate, human LULL1 lysate, 635/667 nm fluorescence (AID 1092).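 Note: probe is lysate of COS7 cells overexpressing human LULL1; score merges per-feature 667 nm fluorescence with signal-to-noise.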 Conditions: hLULL1 lysate binding, 635 nm fluorescence, higher = more signal.
A short description of test [16]: E. coli growth modulation, two-sided OD650, primary screen, E. coli filamentation project, strain DRC41, 24 h (AID 1093).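 Note: MC1000 strain lacking acrAB efflux and sulA so SOS filamentation is blocked; test concentration not given here.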 As to conditions: OD650, 24 h, higher = more signal, called active from +8 up or from −8 down.
Test [17] in a line: small-molecule microarray binders of probe aLefty2, primary screen, biochemical, biotinylated probe, 635/667 nm fluorescence (AID 1094).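 Note: score merges spot fluorescence near 667 nm with spot signal-to-noise ratio.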 As to conditions: higher = more signal.
In test [18] the test system is Noggin (protein binding on small-molecule microarray). Description: Noggin binders on small-molecule microarray, primary screen, biochemical, 635/667 nm fluorescence (AID 1095).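 Note: score merges 667 nm feature fluorescence with signal to noise over triplicate slides.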 Conditions: 635 nm fluorescence, higher = more signal.
The target in test [19] is Neurogenic locus notch homolog protein 3 (Homo sapiens) (UniProt Q9UM47). As to the kind of experiment: NOTCH3 binders on small-molecule microarray, primary screen, biochemical, 635/667 nm fluorescence (AID 1096). As to conditions: NOTCH3 binding, 635 nm fluorescence, higher = more signal.
A short description of test [20]: small-molecule microarray binders of probe aEGFR, primary screen, biochemical, biotinylated probe, 635/667 nm fluorescence (AID 1097).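 Note: probe is a biotinylated anti-EGFR antibody binding compounds printed on slides; score combines fluorescence near 667 nm and signal to noise of each spot.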 As to conditions: higher = more signal.

Where “and” joins values, the source holds several entries; their conditions need not be identical. Equal values may be shown once. More than one record can exist for a structure, and the calls need not agree. Calls of active or inactive are those of the source.

Neurogenic locus notch homolog protein 2 (Homo sapiens), sequence (Q04721 whole entry, looked up, canonical isoform): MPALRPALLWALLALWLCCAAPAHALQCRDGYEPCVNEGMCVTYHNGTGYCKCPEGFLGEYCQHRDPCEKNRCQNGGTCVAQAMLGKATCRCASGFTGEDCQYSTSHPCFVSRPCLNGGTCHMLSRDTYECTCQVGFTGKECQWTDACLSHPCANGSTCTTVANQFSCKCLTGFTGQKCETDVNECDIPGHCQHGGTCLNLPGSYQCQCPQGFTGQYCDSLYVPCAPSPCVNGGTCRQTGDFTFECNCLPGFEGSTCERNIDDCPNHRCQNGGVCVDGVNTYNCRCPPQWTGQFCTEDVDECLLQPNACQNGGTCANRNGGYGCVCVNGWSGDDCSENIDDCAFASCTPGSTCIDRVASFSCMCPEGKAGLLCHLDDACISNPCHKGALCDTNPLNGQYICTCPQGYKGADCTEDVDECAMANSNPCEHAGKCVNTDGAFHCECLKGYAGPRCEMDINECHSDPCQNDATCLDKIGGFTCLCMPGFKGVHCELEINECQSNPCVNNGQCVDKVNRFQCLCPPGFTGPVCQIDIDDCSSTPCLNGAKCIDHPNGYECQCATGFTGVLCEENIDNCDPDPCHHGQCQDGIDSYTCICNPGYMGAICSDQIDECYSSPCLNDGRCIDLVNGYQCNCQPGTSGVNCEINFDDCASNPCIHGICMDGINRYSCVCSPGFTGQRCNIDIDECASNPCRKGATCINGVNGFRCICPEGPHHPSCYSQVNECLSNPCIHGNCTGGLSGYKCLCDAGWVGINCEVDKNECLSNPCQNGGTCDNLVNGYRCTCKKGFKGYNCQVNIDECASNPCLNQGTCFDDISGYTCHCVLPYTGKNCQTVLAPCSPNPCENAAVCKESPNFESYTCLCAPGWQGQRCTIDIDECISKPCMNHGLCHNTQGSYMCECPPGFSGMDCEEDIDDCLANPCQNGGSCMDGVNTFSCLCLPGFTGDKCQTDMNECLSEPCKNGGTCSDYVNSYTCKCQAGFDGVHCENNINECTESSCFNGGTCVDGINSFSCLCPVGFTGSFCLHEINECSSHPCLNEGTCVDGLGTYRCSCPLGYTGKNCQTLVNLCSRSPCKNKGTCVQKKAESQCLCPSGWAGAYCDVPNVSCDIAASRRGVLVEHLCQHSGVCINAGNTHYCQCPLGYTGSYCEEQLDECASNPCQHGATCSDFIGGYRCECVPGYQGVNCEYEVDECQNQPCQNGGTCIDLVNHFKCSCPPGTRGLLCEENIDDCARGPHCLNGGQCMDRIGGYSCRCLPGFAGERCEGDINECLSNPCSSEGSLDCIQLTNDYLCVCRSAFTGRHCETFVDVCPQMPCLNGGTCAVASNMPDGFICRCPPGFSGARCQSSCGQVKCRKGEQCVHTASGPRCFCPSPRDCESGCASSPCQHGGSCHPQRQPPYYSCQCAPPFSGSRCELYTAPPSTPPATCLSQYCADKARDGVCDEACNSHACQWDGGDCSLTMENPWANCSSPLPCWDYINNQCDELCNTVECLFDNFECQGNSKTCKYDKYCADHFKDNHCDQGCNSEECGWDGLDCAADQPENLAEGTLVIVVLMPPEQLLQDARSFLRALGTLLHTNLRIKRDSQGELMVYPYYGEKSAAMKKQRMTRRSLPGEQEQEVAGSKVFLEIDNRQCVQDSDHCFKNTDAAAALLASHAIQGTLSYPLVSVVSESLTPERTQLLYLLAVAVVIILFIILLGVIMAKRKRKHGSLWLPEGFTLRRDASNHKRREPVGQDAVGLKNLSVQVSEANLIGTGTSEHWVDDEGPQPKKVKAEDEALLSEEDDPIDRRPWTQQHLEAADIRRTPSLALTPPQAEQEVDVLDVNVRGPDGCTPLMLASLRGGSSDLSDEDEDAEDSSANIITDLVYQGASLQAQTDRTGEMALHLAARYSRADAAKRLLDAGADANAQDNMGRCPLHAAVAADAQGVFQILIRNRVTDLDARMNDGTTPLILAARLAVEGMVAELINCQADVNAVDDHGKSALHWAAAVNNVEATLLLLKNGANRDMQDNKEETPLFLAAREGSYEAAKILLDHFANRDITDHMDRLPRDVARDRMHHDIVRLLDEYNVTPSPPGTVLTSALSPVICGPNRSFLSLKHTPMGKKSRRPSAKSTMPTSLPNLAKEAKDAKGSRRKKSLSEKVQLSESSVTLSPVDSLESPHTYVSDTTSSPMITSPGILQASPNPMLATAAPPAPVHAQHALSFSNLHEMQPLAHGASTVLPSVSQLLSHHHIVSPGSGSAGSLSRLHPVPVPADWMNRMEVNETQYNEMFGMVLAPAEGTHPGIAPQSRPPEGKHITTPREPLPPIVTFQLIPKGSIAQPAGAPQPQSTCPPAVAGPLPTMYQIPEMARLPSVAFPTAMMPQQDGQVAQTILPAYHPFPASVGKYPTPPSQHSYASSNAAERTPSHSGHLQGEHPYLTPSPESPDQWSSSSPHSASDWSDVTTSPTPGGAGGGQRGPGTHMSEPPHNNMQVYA
Torsin-1A-interacting protein 2 (Homo sapiens), sequence (Q8NFQ8 whole entry, looked up): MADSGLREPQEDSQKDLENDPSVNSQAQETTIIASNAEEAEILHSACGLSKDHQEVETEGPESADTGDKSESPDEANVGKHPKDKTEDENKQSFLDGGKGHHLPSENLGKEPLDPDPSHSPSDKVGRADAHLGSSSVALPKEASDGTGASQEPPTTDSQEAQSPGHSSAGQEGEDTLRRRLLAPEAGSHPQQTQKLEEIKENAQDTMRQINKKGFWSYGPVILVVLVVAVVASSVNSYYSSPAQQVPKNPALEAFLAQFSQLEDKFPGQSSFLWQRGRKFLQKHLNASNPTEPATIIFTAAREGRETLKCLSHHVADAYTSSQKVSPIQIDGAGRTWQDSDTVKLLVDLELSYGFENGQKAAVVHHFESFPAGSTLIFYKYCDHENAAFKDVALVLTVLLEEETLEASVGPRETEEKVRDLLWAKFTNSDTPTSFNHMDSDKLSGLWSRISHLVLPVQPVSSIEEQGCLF
Pro-neuregulin-1, membrane-bound isoform (Homo sapiens), sequence (Q02297 whole entry, looked up, the tested form may be a part, canonical isoform): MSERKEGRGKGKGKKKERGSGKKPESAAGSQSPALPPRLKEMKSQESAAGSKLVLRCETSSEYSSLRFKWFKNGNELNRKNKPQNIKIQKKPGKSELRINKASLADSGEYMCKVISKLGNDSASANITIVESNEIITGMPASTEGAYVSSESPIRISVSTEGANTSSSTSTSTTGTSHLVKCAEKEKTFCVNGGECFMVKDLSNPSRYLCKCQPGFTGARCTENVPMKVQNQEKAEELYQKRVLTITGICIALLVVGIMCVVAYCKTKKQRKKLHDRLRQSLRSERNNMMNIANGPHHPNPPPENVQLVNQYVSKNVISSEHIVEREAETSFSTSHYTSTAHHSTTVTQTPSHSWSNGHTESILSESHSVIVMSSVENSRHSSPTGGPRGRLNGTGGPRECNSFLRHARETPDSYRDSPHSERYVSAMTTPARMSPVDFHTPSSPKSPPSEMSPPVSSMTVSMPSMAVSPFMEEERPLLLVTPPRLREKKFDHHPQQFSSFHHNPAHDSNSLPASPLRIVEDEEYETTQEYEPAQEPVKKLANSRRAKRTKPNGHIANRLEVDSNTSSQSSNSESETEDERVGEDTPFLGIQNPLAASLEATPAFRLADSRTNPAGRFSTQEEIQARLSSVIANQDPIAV

Consider `C=CCN(C(=O)C(c1cccs1)N(C(=O)/C=C\C(=O)O)C(C)(C)CO)C(C)(C)C` (stereo not given), for which the composite z-score in [1] was -0.0667 and 0.0338; in [2], -0.543 and -0.24; in test [3] it was 0.0929 and -0.126; in test [4] it was -0.433 and -0.781; in test [5], -1.07 and -0.925; in test [6], 1.32 and 1.05. Also, the composite z-score was 1.27 and 1.24 in [7]; -0.114 and -0.867 in [9]; -0.0994 and -0.385 in test [10]; -0.381 and 0.182 in test [11]; 2.89 and 0.484 in [15]; -0.141 and -0.147 in test [17]. Also, the composite z-score is -1.52 and -1.23 in test [18]; -0.97 and -0.967 in test [19]; -0.128 and -0.292 in [20]. Also, the z-score is -1.03 (inactive) and -1.13 (inactive) in test [8]; -1.81 (inactive) and -2 (inactive) in [12]; -1.45 (inactive) and -1.15 (inactive) in test [13]; -0.429 (inactive) and -0.373 (inactive) in test [14]; 2.02 (inactive) and 1.22 (inactive) in test [16].

Turning to `CO[C@@H]1COC(=O)[C@H](Cc2ccccc2)NC(=O)CC=C[C@@H](C)[C@H](OC)COC(=O)[C@@H](C)NC(=O)CC=C[C@H]1C`, the composite z-score in test [1] was -0.501 and -1.33; in test [2], 1.23 and 0.603; in [3], -0.132 and -0.168; in test [4] it was 0.0044 and 0.401; in [5], -0.223 and -0.012; in [6], -0.258 and -0.159. For the same compound, the composite z-score was 0.383 and 0.284 in test [7]; 0.409 and -0.084 in test [9]; 0.154 and -0.271 in test [10]; 1.53 and 1.15 in test [11]; 0.469 and -0.0887 in [15]; -0.217 and -0.393 in [17]. Further, the composite z-score in test [18] was 1.45 and 1.06; in [19], 1.07 and 0.862; in test [20], -0.0616 and -0.0438. Further, the z-score is 0.361 (inactive) and -0.178 (inactive) in test [8]; -0.706 (inactive) and -0.356 (inactive) in test [12]; -1.71 (inactive) and -1.2 (inactive) in test [13]; -0.916 (inactive) and -0.753 (inactive) in test [14]; -0.0559 (inactive) and 0.361 (inactive) in [16].

For the compound `C=C[C@@H](C)[C@@H](O)c1ccc(O)c2ccccc12`, the composite z-score was 0.306 and 0.254 in test [1]; -0.54 and -0.797 in test [2]; -0.105 and -0.154 in [3]; -0.262 and -0.0511 in [4]; -1.51 and -1.17 in test [5]; -0.775 and -0.178 in test [6]. Also, the composite z-score in test [7] was -0.377 and 0.98; in test [9] it was -0.774 and -0.854; in [10], -0.287 and -0.184; in test [11], -1.15 and -0.5; in test [15], -0.414 and 0.384; in [17] it was -0.239 and -0.107. For the same compound, the composite z-score is -0.803 and -0.326 in [18]; -1.25 and -0.933 in test [19]; -0.321 and -0.314 in [20]. Further, the z-score in test [8] was 1.07 (inactive) and 0.849 (inactive); in test [12] it was -5.87 (inactive) and -14.6 (active); in [13], -19.1 (active) and -19.4 (active); in [14] it was 3.53 (inactive) and 5.23 (inactive); in [16], -0.113 (inactive) and 1.61 (inactive).

Turning to `C=C[C@@H](C)[C@@H](O)c1ccc(OCCO)cc1`, the composite z-score was 1.01 and 0.0727 in [1]; -1.44 and -0.971 in test [2]; -0.232 and -0.273 in test [3]; -1.47 and -1.27 in test [4]; -1.86 and -1.3 in [5]; -0.408 and -0.496 in [6]. Moreover, the composite z-score in test [7] was -0.477 and -0.674; in [9], -1.9 and -0.848; in test [10], -0.242 and -0.644; in test [11] it was -0.851 and 0.0376; in [15], -1.11 and -0.508; in test [17] it was 0.0893 and 0.2. The composite z-score is -1.72 and -1.7 in [18]; -0.574 and -0.377 in [19]; -0.397 and -0.374 in test [20]. The z-score was 4.33 (inactive) and 1.84 (inactive) in [8]; 0.0436 (inactive) and -2.75 (inactive) in test [12]; 0.162 (inactive) and -0.815 (inactive) in [13]; -0.607 (inactive) and 0.262 (inactive) in test [14]; -0.0921 (inactive) and 1.12 (inactive) in test [16].
